Screening data: PubChem BioAssay, University of Kansas High Throughput Screening Laboratory
The sample as a whole holds a higher share of hits than the screen did.
mHTT-CaM PPI inh: inhibitors of human mutant huntingtin-calmodulin interaction; AlphaScreen His-mHTT/GST-CaM binding, luminescence; inhibition, % at 15 µM; actives 3.6% (n = 190,000); P42858;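 also: 0% = both proteins with DMSO and 100% = one protein alone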
Pf apPOL inh: Pf-apPOL DNA polymerase inhibition. Recombinant Pf-apPOL, molecular beacon fluorescence, 1.5 h. inhibition, % at 10 µM. actives 0.25% (n = 210,000)
An asterisk follows results filed as active; i = inactive; x = no result given. Rule as the data show it: active = inhibition above about 50%; inactive = the rest.

SMILES	mHTT-CaM PPI inh	Pf apPOL inh
COc1ccc2c(c1)CN(c1ccc(C)cc1)CO2	53*	0
COc1cccc(C2C=C(c3ccc(F)cc3)Nc3ncnn32)c1OC(F)F (stereo unspecified)	73*	-5
COc1ccccc1N1CCN(CC(O)COc2ccccc2C(C)(C)C)CC1 (stereo unspecified)	19	-2
O=C1c2ccccc2-c2onc3c(N4CCOCC4)cc(Nc4ccc(F)cc4)c1c23	63*	-1
CC(C)CNC(=O)C=CC(=O)O	2	-4
Nc1nc(CSc2ncnc3nc[nH]c23)nc(Nc2ccccc2)n1	9	x
CCN(CC)C(=O)COc1ccc2c(C)c(Cc3ccccc3)c(=O)oc2c1	26	1
COc1ccc([C@H]2C[C@@H](n3cc(-c4ccc(F)cc4)nn3)[C@H](O)CN2Cc2cccs2)cc1	-1	2
O=[N+]([O-])c1cccc(C=Nc2cc(Cl)ccc2O)c1	59*	-3
COc1ccc(NC(=O)N2CCc3cn(CC(C)C)c4cccc(c34)C2)cc1	9	1
Cc1ccc([C@H]2C[C@H](O)[C@@H](n3cc(C4CC4)nn3)CN2CC2CCCCC2)cc1	86*	-1
O=C1c2ccccc2C(=O)c2c(NC3CCCCC3)ccc(NC3CCCCC3)c21	x	-2
O=C(NCc1ccccc1Cl)C1CCN(c2cncnc2N2CCCC2)CC1	12	-4
Cn1c(N2CCC(C(=O)NCc3ccccn3)CC2)cc(=O)n(C)c1=O	70*	1
O=C1N(Cc2ccccc2)c2ccccc2C12Oc1ccccc1C1CC(c3ccco3)=NN12 (stereo unspecified)	32	4
O=C(O)C1=CC(Cl)=C(Cl)[C@H](O)[C@@H]1O	-7	x
Cc1ccnc(NC(c2ccncc2)c2ccc3cccnc3c2O)c1 (stereo unspecified)	100*	5
COCCN1C(=O)C(=O)C(=C(O)c2ccccc2)C1c1ccc(N(C)C)cc1 (stereo unspecified)	3	-7
COC(=O)c1ccc(-c2csc(NC(=O)Nc3ccc4c(c3)OCO4)n2)cc1	-6	-7
CCOC(=O)c1nc(N2CCCC2)c2oc3ccccc3c2n1	2	-4
N/C(=N\OC(=O)Oc1ccccc1)c1ccncc1	i	-9
Cc1nc2cc(NC(=O)Cc3csc(NC(=O)c4ccc(=O)[nH]c4)n3)ccc2s1	59*	9
COc1cc(OC)c2ccc(=O)oc2c1C(CC(=O)N1CCOCC1)c1ccc2c(c1)OCO2 (stereo unspecified)	12	-7
COc1ccc(-c2nc3ccccc3[nH]c2=O)cc1	-5	-7
CCN(CC)Cc1c(O)ccc2c(=O)c(Oc3cccc(OC)c3)c(C)oc12	9	-7
SMILES	mHTT-CaM PPI inh	Pf apPOL inh
Cc1ccc(N2C(=O)C3C4C=CC(C5CC45)C3C2=O)cc1Cl (stereo unspecified)	0	2
Cc1cc2c(cc1[N+](=O)[O-])OCCO2	x	-1
COc1ccc(Nc2ncc3c(n2)CCN(Cc2ccccc2F)C3)cc1	13	-2
CCc1c(C)nc2[nH]nc(-c3ccccc3)n2c1=O	2	-2
Cc1ccc([N+](=O)[O-])cc1N(S(C)(=O)=O)S(C)(=O)=O	x	-4
COc1ccc(C=C2Oc3c(ccc4c3CN(Cc3ccccn3)CO4)C2=O)cc1	100*	-31
CCc1ccccc1NC(=O)c1csc(-c2ccc(C)n2C)n1	35	-3
O=C(Nc1ccccc1)Nc1cc(F)c2nc(N3CCOCC3)ccc2c1	-2	2
O=C1C2C3C=CC(C4CC34)C2C(=O)N1c1ccc(Br)cc1 (stereo unspecified)	-5	-5
O=C(CCc1csc(NC(=O)c2ccc(F)cc2)n1)Nc1nc(-c2ccco2)cs1	58*	10
CCCN(CCO)CC(c1ccccc1)c1ccccc1	-4	0
COc1cc2c(cc1OC)C(COc1ccc(F)cc1)N(C(=O)C1CC1)CC2 (stereo unspecified)	27	-7
CCCC1(CO)CCCN1C(=O)c1ccc2[nH]ccc2c1 (stereo unspecified)	-1	-5
CNc1nccc(N2CCC(CC(=O)NCc3cccc(C(F)(F)F)c3)CC2)n1	54*	1
COCC(=O)N1CCCC2(C1)Nc1ccccc1NC2=NCc1ccccc1 (stereo unspecified)	51*	-5
Cc1c(Cl)cccc1NC(=O)N1CC(C)Oc2ccccc21 (stereo unspecified)	-5	-18
O=C(CN1CCN(c2ccccn2)CC1)Nc1ccc(Cl)c(C(F)(F)F)c1	31	-3
CC1c2cccn2CCN1C(=O)Nc1cccc(C(F)(F)F)c1 (stereo unspecified)	21	-3
O=[N+]([O-])C(=C1SCCCS1)C(=C(Cl)Cl)N1CCOCC1	32	-10
CC(Cl)C(=O)Nc1c(Cc2ccccc2)nc2ccccn12 (stereo unspecified)	44	72*
O=C(O)Cc1ccc(NCc2ccc(Br)cc2)cc1	-1	-7
